Most compounds without a hit are left out; they make up all but 10% or so of the library.
G9a block – G9a (human) methyltransferase inhibition | G9a H3K9 monomethylation, AlphaScreen, 2 h | Potency, µM (highest dose often 102 µM), without a hit: top-dose activity, negative = inhibition, hits mostly inhibitors | AID 504332 | actives 8.8% (n = 350,000) | Q96KQ7; further: potency means the concentration at half of the fitted maximal effect; on the % scale 0 is the no-effect control and ±100 the full control effect; nearly all actives have a fitted effect of over 75% in size
Target sequence (Q96KQ7 913-1193 limits assumed): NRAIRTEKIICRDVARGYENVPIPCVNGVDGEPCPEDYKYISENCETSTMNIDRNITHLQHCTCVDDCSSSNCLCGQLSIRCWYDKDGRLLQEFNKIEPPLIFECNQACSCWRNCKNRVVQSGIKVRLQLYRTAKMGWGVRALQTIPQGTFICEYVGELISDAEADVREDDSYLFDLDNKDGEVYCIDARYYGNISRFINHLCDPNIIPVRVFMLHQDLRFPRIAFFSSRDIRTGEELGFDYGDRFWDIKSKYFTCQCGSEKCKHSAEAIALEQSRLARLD
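Readings reflect AlphaScreen signal from monomethyl-H3K9 antibody detection. HMT at 20 nM; substrate b-H3K9 500 nM; cofactor SAM 20 uM; 2 h RT reaction; compounds tested as titrations in qHTS with 15 min preincubation.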
JMJD2A Tudor – blocks the human JMJD2A Tudor domain; actives 4.4% (n = 390,000); Potency, µM (doses to about 114 µM), for the others: at the highest dose activity change, negative = inhibition, usual class: inhibitors; AlphaScreen JMJD2A-Tudor / H3K4me3 peptide binding; further: potency means the concentration at half of the fitted maximal effect; on the % scale 0 is the no-effect control and ±100 the full control effect; nearly all actives have a fitted effect of over 50% in size
CtBP-E1A blk – CtBP/E1A binding inhibition. actives 0.49% (n = 340,000). activity change, % (concentration not given with the values). AlphaScreen GST-E1A/His-CtBP binding, 1536-well; active compounds read low; in the data active means activity change below about -65%; inconclusive means mostly about -30% to -63%; further: on the % scale 0 is the no-effect control and ±100 the full control effect
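GST-E1A and His-tagged CtBP (125 nM each as 5X stock) were preincubated with pin-transferred compound for 2 h at 37 °C in the dark, then glutathione donor and nickel acceptor beads were added for 1 h before AlphaScreen reading.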
Six1-Eya2 blk – blocks human Six1 binding to Eya2. activity change, % (no concentration beside the values). AlphaScreen GST-Six1/His-Eya2 binding, biochemical; active compounds read low. AID 651725. actives 0.56% (n = 360,000); in the data active means activity change below about -65%; inconclusive means mostly about -30% to -63%; further: on the % scale 0 is the no-effect control and ±100 the full control effect
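Homogeneous AlphaScreen proximity assay pairing GST-Six1 with His-tagged Eya2 (added as 5X mix: 250 nM and 500 nM) in 50 mM Tris pH 8.0, 300 mM NaCl, 1 mM TCEP. Glutathione donor and nickel acceptor beads; 1 h, 37 °C, dark.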
HP1b chromo inh – inhibitors of HP1-beta chromodomain binding to methylated histone tails | P83916 | Potency, µM (highest dose often 114 µM), for inactives: at the top dose activity change, negative = inhibition, actives largely listed as inhibitors | AlphaScreen HP1-beta / biotin-H3K9me3 peptide binding | AID 540317 | actives 0.56% (n = 390,000); further: potency means the concentration at half of the fitted maximal effect; nearly all actives have a fitted effect of over 70% in size
Target sequence (P83916 whole entry, looked up): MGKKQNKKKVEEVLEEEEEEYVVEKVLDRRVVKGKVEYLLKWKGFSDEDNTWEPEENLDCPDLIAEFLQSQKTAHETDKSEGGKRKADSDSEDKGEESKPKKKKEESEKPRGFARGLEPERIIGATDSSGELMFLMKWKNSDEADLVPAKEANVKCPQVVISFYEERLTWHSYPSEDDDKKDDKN
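HP1-beta protein (50 nM final) preincubated 30 min at room temperature with biotinylated H3(1-18)K9me3 peptide (50 nM) in PBS pH 7.4, 0.01% Tween-20, then compound added for 30 min. AlphaScreen streptavidin donor/nickel chelate acceptor beads (10 ug/mL final), 30 min dark, luminescence read.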
BAZ2B inh – blocks human BAZ2B. actives 4.4% (n = 360,000). Potency, µM (series often up to 114 µM), inactives show at the highest dose activity change, negative = inhibition, actives largely listed as inhibitors. Q9UIF8. AID 504333. AlphaScreen BAZ2B-H3K14Ac peptide displacement; further: potency means the concentration at half of the fitted maximal effect; on the % scale 0 is the no-effect control and ±100 the full control effect; nearly all actives have a fitted effect of over 60% in size
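BAZ2B 50 nM plus b-H3(5-23)K14Ac 50 nM, PBS pH 7.4/0.01% Tween-20, 30 min RT; compound added (max 110 uM), 30 min RT; streptavidin donor/Ni-chelate acceptor beads 10 ug/mL final, 20 min dark; AlphaScreen read.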
An asterisk follows results filed as active; ? = inconclusive; . = no result shown; [ ] = another dose, or the depositor's remark. Unless noted, the call rests on the fitted dose curve; in most records, active means well fitted inhibition curve with a large enough effect; inconclusive means small, poorly fitted or top-dose-only effect; inactive means no such curve, though single readings can be large or run the other way.

SMILES	G9a block	JMJD2A Tudor	CtBP-E1A blk	Six1-Eya2 blk	HP1b chromo inh	BAZ2B inh
CCOC(=O)c1c(C)n(-c2ccc(C)cc2)c2ccc(OCC(O)CNCC3CCCO3)cc12 (stereo not given)	16µM*	13µM*	-27	-19	?	28µM*
CC(CC(=O)NCc1ccc(Cl)cc1)CC1=NS(=O)(=O)c2ccccc2N1 (stereo not given)	-1%[59 µM]	-17%	.	.	-6%	-1%
COc1ccc(NC(C)C(=O)N/N=C/c2ccccc2OCc2cccc(Br)c2)cc1 (stereo not given)	40µM*	11µM*	?	?	?	10µM*
COc1ccc(C2(CNC(=O)/C=C\c3ccco3)CCCC2)cc1OC	13µM*	-26%	0	-1	14%	-34%
CCOc1ccc(/C=N/NS(=O)(=O)c2ccc(C)cc2)cc1OC	?	-9%	.	3	37%	-4%
COCCCn1c(=N)c(S(=O)(=O)c2ccccc2)cc2c(=O)n3cccc(C)c3nc21	8%[59 µM]	7%	.	.	31%	0%
CC1(C)C2CCC1(C)C(NCC(O)COc1ccc(C#N)cc1)C2 (stereo not given)	?	13µM*	3	-2	-23%	25µM*
COc1cc(-c2ccc(Nc3ccccc3C(=O)O)c(OC)c2)ccc1Nc1ccccc1C(=O)O	0.79µM*	?	?	-27	35µM*	5.6µM*
Cc1cc(N2CCC(C(=O)Nc3ccc(F)cc3C)CC2)n2nc(C)c(-c3ccc(Cl)cc3)c2n1	1%[59 µM]	0%	.	.	30%	-5%
CCOC(=O)c1ccc(NC(=O)c2c(NCc3sccc3C)sc3c2CCC(C)C3)cc1 (stereo not given)	?	-33%	.	.	30%	-15%
COc1ccccc1Nc1nnc(SCC(=O)N2CC(=O)Nc3ccccc32)s1	50µM*	-18%	14	-2	19%	-2%
O=C(COC(=O)/C=C/c1ccco1)Nc1ncc(C(F)(F)F)cc1Cl	22µM*	35µM*	-2	-14	50µM*	45µM*
S=c1[nH]c(-c2ccccc2)cn1/N=C/c1ccncc1	1.6µM*	0.71µM*	-6	17	-24%[57 µM]	-22%
O=C(Nc1ccc(F)cc1F)c1ccc(CN2CC(=O)N3CCCCC3C2=O)cc1 (stereo not given)	-25%[59 µM]	-22%	.	.	33%	3%
O=c1c(-c2cc(F)cc(F)c2)nc2cnc(N3CCNCC3)nc2n1Cc1ccc(F)cc1	14%[0.501 µM]	.	.	.	.	.
CC1CCN(S(=O)(=O)c2ccc3c(c2)N(CC(=O)NC(C)(C)C)C(=O)CS3)CC1	-17%[59 µM]	-7%	.	.	20%	-16%
O=C(CSc1nnc(-c2ccco2)c(-c2ccco2)n1)Nc1ccccc1	-3%[2.33 µM]	50µM*	?	?	22µM*	20µM*
COc1ccc(/C=C/C(=O)Nc2nc3n(n2)C(c2ccccc2)C=C(c2ccccc2)N3)cc1 (stereo not given)	-9%[59 µM]	-33%	.	.	27%	-19%
Cc1cc(OC(C)C(=O)Nc2ccccc2C(=O)N2CCCC2)ccc1Cl (stereo not given)	49%	2%	9	-1	41%	-4%
CCOC(=O)N1CCN(C(=S)NC2CCCCC2)CC1	-1%[59 µM]	-1%	5	1	26%	-4%
N#C/C(=C\C=C\c1ccccc1[N+](=O)[O-])C(=O)NCc1ccccc1	40µM*	?	-14	-2	?	?
O=S(=O)(c1ccc2c(c1)OCCO2)N1CCN(S(=O)(=O)c2c(Cl)cc(C(F)(F)F)cc2Cl)CC1	.	-13%	.	.	.	.
CCOc1cc(/C=N/NC(=O)COc2nc(C)cc(COC)c2C#N)ccc1O	-4%	-13%	.	?	32%	-2%
Cc1ccc(-n2c(O)cnc2Nc2nc(C)cc(C)n2)cc1	48%[12.7 µM]	?	0	18	9%	-37%
CN(C)c1oc(-c2ccccc2[N+](=O)[O-])nc1C#N	7.1µM*	16µM*	.	-8	?	-38%
SMILES	G9a block	JMJD2A Tudor	CtBP-E1A blk	Six1-Eya2 blk	HP1b chromo inh	BAZ2B inh
S=c1[nH]nc(-c2cc(-c3ccccc3)n[nH]2)n1/N=C/c1cccc(Cl)c1	10µM*	40µM*	-15	-10	?	50µM*
CCCCN(C)CCCNC(=O)Cn1ncc2c3ccccc3n(Cc3cccc(Cl)c3)c2c1=O	-38%[59 µM]	-20%	.	.	2%	-12%
O=C(CCC1N=C2c3ccccc3N=C(SCc3ccccc3F)N2C1=O)NCc1ccc(F)cc1 (stereo not given)	-5%[59 µM]	-25%	.	.	24%	-4%
OC(COc1ccc2c(c1)OCO2)CN1CCN(c2ccc(F)cc2)CC1 (stereo not given)	50µM*	-11%	-5	-4	31%	?
COc1ccc(CCNC(=O)c2nnn(CC(=O)Nc3ccc(C)cc3C)c2N)cc1OC	-10%[59 µM]	-29%	2	1	40%	79µM*
COc1ccc(CCNC(=O)Cn2c(=O)nc(-c3ccccc3F)c3cc(Cl)ccc32)cc1OC	-1%[59 µM]	-10%	.	.	26%	-23%
CN(C)c1cccc(C(=O)Nc2nc3ccccc3[nH]2)c1	50µM*	45µM*	-20	?	?	35µM*
O=C1CSC(=S)N1N=Cc1c[nH]c2ccc(Br)cc12	.	.	-8	?	.	.
COc1ccc(-c2cn3nc(N4CCCC(C(=O)NCc5ccccc5C)C4)sc3n2)cc1 (stereo not given)	?	?	.	.	-17%	-11%
O=C(O)c1ccc(-c2ccc(/C=C3\NC(=O)N(Cc4ccc(Cl)cc4)C3=O)o2)cc1Cl	20µM*	32µM*	3	?	32µM*	22µM*
CCN1CCN(c2ccc(NC(=O)c3cccc(OCc4ccccc4)c3)cc2)CC1	?	-28%	-3	-6	5%	-35%
CC(C)CC(=O)NC1CC(=O)N(c2ccc3c(c2)OCCO3)C1 (stereo not given)	-2%[59 µM]	100µM*	.	.	-22%	-8%
CN(C)c1ncc(C(=O)NCc2ccccc2Cl)cn1	-1%[12.7 µM]	10%	.	.	24%	0%
CC(=O)C1C(=O)c2c(cccc2[N+](=O)[O-])C1=Nc1ccc(S(N)(=O)=O)cc1 (stereo not given)	40µM*	?	-8	-4	7%	?
Fc1ccccc1C1c2cccn2CCN1C(=S)Nc1cccc(Br)c1 (stereo not given)	?	-1%	7	5	20%	?
C/C=C/c1ccc(OCC(O)CNCC(c2ccc(OC)cc2)N(C)C)c(OC)c1 (stereo not given)	?	22µM*	3	-1	-15%	18µM*
O=C(NCc1n[nH]c(=S)n1-c1ccccc1Cl)c1ccc(S(=O)(=O)N2CCCCC2)cc1	10µM*	-32%	13	6	38%	4%
Cc1nn(-c2ccccc2)c(N)c1C(O)(C(F)(F)F)C(F)(F)F	5%	-9%	9	12	22%	-2%
CCC(C)Nc1nc(-c2ccc3c(c2)NC(=O)CO3)cs1 (stereo not given)	50µM*	?	9	-7	-1%	?
Cc1c(C(=O)NN)[nH]c2ccc([N+](=O)[O-])cc12	5%	-12%	-7	-13	28%	35µM*
COc1cccc(Nc2nc3ccc(C(=O)c4ccccc4)cc3n3c(C)nnc23)c1	6%[59 µM]	-1%	.	.	33%	-2%

Compound activity as filed in PubChem.
